# Screens: PubChem, National Center for Advancing Translational Sciences (NCATS)
# YjeE inh – YjeE (TsaE) inhibition, E. coli; purified YjeE enzyme, qHTS inhibition assay; actives 0.05% (n = 71,000); AID 605; P0AF67; Potency, µM
#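 Purified YjeE (10 uM) with BODIPY Texas Red-labeled ADP probe (2 uM); compounds pin-transferred, 15 min at room temperature. Binding inhibition read as decreased fluorescence polarization; ADP titration as control.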
# Hsp90 Hop PPI – changes Hsp90-Hop TPR2A binding signal, up or down; AlphaScreen TPR2A-His6 binding biotin-Hsp90 C-terminal peptide; Potency, µM (series often up to 57 µM), for the others: at the highest dose activity change, negative = inhibition; actives 0.44% (n = 71,000); AID 595; active = well fitted curve in either direction with a large enough effect; inconclusive = small, poorly fitted or top-dose-only effect, or another doubt; also: potency is read from the fitted curve at half-maximal effect; % is scaled to controls: 0 for no effect and ±100 for the full control effect
# ALOX15 inhib – 15-hLO (ALOX15) enzyme inhibition; actives 1.4% (n = 74,000); purified 15hLO-1, xylenol orange hydroperoxide absorbance; Potency, µM (top dose mostly 57.1 µM), for inactives: at the top dose activity change, negative = inhibition, most hits filed as inhibitors; also: potency is read from the fitted curve at half-maximal effect; % is scaled to controls: 0 for no effect and ±100 for the full control effect; nearly all actives have a fitted effect of over 55% in size
#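 Purified human 15hLO-1 (40 nM final) in 25 mM Hepes pH 7.5, 0.01% Triton X-100 was preincubated with compound 15 min at room temperature, then reacted 6 min with 50 uM arachidonic acid; hydroperoxide detected by Fe-XO, 573/405 nm absorbance ratio.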
# Tau fil binding – tau filament binding | P10636 | AID 596 | Potency, µM (titrated, usually from 57.1 µM), for inactives: at the top dose activity change, negative = inhibition | recombinant tau filaments, thioflavin S fluorescence, 15 h; filaments grown with octadecylsulfate alongside compound | actives 2% (n = 71,000);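 also: potency is read from the fitted curve at half-maximal effect; % is scaled to controls: 0 for no effect and ±100 for the full control effect; actives lower thioflavin S fluorescence by blocking filaments or displacing dye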
# Target sequence (P10636 whole entry, looked up): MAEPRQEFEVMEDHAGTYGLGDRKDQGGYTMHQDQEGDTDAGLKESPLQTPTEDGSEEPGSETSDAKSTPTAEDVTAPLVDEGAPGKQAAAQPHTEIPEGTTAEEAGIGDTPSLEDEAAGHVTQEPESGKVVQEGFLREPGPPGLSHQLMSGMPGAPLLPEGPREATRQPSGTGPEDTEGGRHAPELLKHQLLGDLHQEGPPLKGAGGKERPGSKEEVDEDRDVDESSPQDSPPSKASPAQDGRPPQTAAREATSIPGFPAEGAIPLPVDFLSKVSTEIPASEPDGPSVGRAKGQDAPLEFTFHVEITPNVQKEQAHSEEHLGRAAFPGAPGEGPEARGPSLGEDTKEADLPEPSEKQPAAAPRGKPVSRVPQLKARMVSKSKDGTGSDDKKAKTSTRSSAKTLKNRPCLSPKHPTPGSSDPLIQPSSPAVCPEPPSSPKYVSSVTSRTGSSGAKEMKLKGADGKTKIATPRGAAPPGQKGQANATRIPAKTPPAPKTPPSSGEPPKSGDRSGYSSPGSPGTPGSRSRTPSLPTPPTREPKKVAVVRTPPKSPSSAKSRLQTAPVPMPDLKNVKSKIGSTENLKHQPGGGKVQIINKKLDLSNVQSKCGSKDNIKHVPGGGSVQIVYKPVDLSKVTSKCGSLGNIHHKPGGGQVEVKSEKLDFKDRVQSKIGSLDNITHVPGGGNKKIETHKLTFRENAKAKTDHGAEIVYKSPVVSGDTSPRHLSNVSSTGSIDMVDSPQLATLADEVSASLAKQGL
#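 Thioflavine S fluorescence (ex 450, em 510 nm) reports filaments formed from 1 uM human tau plus 30 uM ODS over 15 h at 37 C (10 mM HEPES pH 7.4, 100 mM NaCl, 5 mM DTT); compounds displacing dye or blocking filaments lower signal.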
# DNA Pol III inh – inhibitors of bacterial DNA polymerase III holoenzyme. reconstituted DNA polymerase III holoenzyme replication, biochemical. Potency, µM (series often up to 57.1 µM), for the others: at the top dose activity change, negative = inhibition. actives 0.25% (n = 71,000). AID 603; also: potency is read from the fitted curve at half-maximal effect; % is scaled to controls: 0 for no effect and ±100 for the full control effect
#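 Reconstituted *E. coli* holoenzyme (0.35 nM Pol III, 1 nM beta, 154 nM SSB, 2 nM primase) was preincubated with compound for 15 min at RT. Synthesis on 1.4 nM ssM13Gori ran 35 min, then was stopped with PicoGreen/EDTA and read as dsDNA fluorescence.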
# * = called active by the depositor; i = inactive; u = inconclusive; x = no result given; ! = a repeat was not active; [ ] = another dose, or the depositor's remark. Most compounds without a hit are left out; they make up all but 3.3% or so of the library. Unless noted, calls follow the shape of the dose curve; as a rule, active = well fitted curve in the direction sought with a large enough effect; inconclusive = small, poorly fitted or top-dose-only effect, or another doubt; inactive = no such curve, though single readings can be large; an effect the other way counts as inactive or inconclusive.
SMILES,YjeE inh,Hsp90 Hop PPI,ALOX15 inhib,Tau fil binding,DNA Pol III inh
O=C1c2ccccc2-c2nccnc21,i,6%,2%,-2%,-4%
COc1cc(C2C(C#N)=C(N)Oc3c2oc(CO)cc3=O)ccc1OC(C)C (stereo not drawn),i,-13%,20µM*,-12%,-9%
COc1ccc(/C=C/C(=O)c2ccc(O)cc2O)cc1,x,x,20µM*,x,x
CCC(=O)[C@]12O[C@@]3(C4C(=O)OCCC41)N(Cc1ccccc1)C(C)=C(C(=O)OC)C(c1ccccc1)N3C2=O (stereo partly drawn),x,x,-5%[11.4 µM],x,x
NC(=NCCCCCCN=C(N)/N=C(\N)Nc1ccc(Cl)cc1)/N=C(\N)Nc1ccc(Cl)cc1,u,-8%,u,6.3µM*!,-5%
Nc1c(O)cccc1C(=O)C[C@@H](N)C(=O)O,i,-3%[26 µM],-11%[25.6 µM],4%[25.6 µM],-8%[25.6 µM]
COc1ccc(OC)c([C@H]2Nc3ccccc3NC3=C2C(=O)CC(C)(C)C3)c1Br,i,-8%,x,-29%,2%
CC(=O)n1nc(-c2ccco2)nc1SCc1ccccc1,i,-29%,4µM*,25µM*,u
CC1=c2c(oc3cc(O)c(Nc4c(C)cc(O)cc4O)c(C)c23)=CC(=O)C1=Nc1c(C)cc(O)cc1O,u,u,u,1.6µM*,-8%[11.4 µM]
Oc1cccc(C(=S)N2CCN(Cc3ccccc3)CC2)c1,i,-4%,13µM*,-3%,-1%
FC(F)(F)c1ccccc1-c1nccc(NCc2cccs2)n1,i,17%,-13%,1%,-8%
OC[C@@H]1O[C@@H](N2CCN([C@@H]3O[C@@H](CO)[C@@H](O)[C@H](O)[C@H]3O)CC2)[C@@H](O)[C@H](O)[C@H]1O,i,-4%[11 µM],-10%[11.4 µM],1%[11.4 µM],-12%[11.4 µM]
CCCCCCCCCCCCCCCCCCOC[C@@H](COP(=O)([O-])OCC[N+](C)(C)C)OC,i,-2%,12%,-1%,-1%
Nc1cc(C(=O)c2cccs2)ccc1Cl,i,-18%,-24%,16µM*,-9%
COc1ccc2c(c1)-c1nc(NC(=O)c3ccco3)sc1CC2,i,6%,0%,31%,1%
CCOC(=O)CCN1C(=O)[C@H]2[C@H]3[C@H](O)[C@H](O)C/C(=N/NC(=O)OCc4ccccc4)[C@H]3CC[C@@H]2C1=O,x,x,7%[11.4 µM],x,x
O=C(NC[C@H]1CCCCN1)c1cc(OCC(F)(F)F)ccc1OCC(F)(F)F,i,-6%,-3%[25.6 µM],40µM*!,-3%
O=C(NCCC1=CCCCC1)C1CCCN(S(=O)(=O)c2cccnc2)C1 (stereo not drawn),i,-1%[2.3 µM],-7%,0%,0%
O=C(Nc1ccc(-c2nc3cccnc3s2)cc1)c1ccco1,i,u,25µM*,64%,-3%
CC(=O)c1c(C)nc(-c2ccc(Cl)cc2)nc1N=CN(C)C,i,1%,-7%,25µM*,8%
O=C(Nc1cccc(-c2nc3cccnc3s2)c1)c1ccco1,i,-3%,-3%,13%,-5%
Cc1cc(C(=O)CSc2nnc(-c3ccccc3)n2C)c(C)n1C,i,-6%,-15%,-7%,0%
Cc1ccc2[nH]c3nc(CCCn4ccnc4-c4ccccc4)nnc3c2c1,x,x,5%[11.4 µM],x,x
Cc1ccc(-c2cc(-c3ccc(C)o3)nc(N)c2C#N)cc1,i,-1%,0%,11%,0%
CC(=O)Nc1c(Cl)n(C(C)=O)c2ccccc12,i,-8%,5%,20µM*,-1%
SMILES,YjeE inh,Hsp90 Hop PPI,ALOX15 inhib,Tau fil binding,DNA Pol III inh
CCNC(=O)c1cc2c(=O)n3cccc(C)c3nc2n(Cc2ccc(C)cc2)c1=N,i,-3%,-5%,1.6µM*,-2%
CN1CCN(c2ncc3nc(-c4cc(F)cc(F)c4)c(=O)n(C)c3n2)CC1,i,2%,6%,-17%,-3%
COc1ccc(-c2cc(OC)c3c(C)oc(C)c3c(=O)c2)cc1OC,i,-11%,-23%,25µM*,-3%
O=c1c(-c2ccc(Cl)cc2)nc2cnc(N3CCOCC3)nc2n1CCc1ccccc1,i,-3%,0%,0%,-5%
COc1cccc2c1C(=O)c1c(O)c3c(c(O)c1C2=O)C[C@](O)(C(C)=O)C[C@H]3O[C@@H]1C[C@H](N)[C@H](O)[C@H](C)O1,i,u,7%[25.6 µM],1.6µM*,2µM*
C=C1C(=O)C=C2CN(C(=O)c3ccccc3)[C@@](Cc3ccc(OC)cc3)(C(=O)OC)[C@@H]12,u,-1%,x,0%,-8%
CCOC(=O)C1=C(C)NC(SCC(=O)OC)=C(C#N)C1c1ccc(C(=O)OC)cc1 (stereo not drawn),i,u,5µM*,-26%,-2%
CCOc1ccccc1N1Cc2cc(C)c(C)cc2C1,i,u,-25%,7.9µM*,-2%
COC(=O)C1=C(C)[C@@H](O)[C@@H](C)[C@H](c2c(OC)c(OC)c(C)c(OC)c2OC)O1,x,x,7%[11.4 µM],x,x
CCN(CC)CCCNC(=O)c1ccc(Cc2nc3ccccc3[nH]2)cc1,x,x,3%,x,x
COc1ccc(Cn2c3nc4ccccc4nc3c3c(=O)n(Cc4ccco4)c(C)nc32)cc1,i,-5%,-28%,u,u
CN1CCN(c2nc(-c3ccc(N(C)C)cc3)nc3ccccc23)CC1,i,u,2%,13µM*,-7%
CCOc1ccc2nc(NS(C)(=O)=O)sc2c1,i,-1%,-12%,16µM*,-2%
COCCNc1ncncc1-c1ccccc1OC,i,-8%,-7%,-1%,0%
CN[C@@H]1[C@H](O)[C@H](NC)[C@@H]2O[C@]3(O)C(=O)C[C@@H](C)O[C@H]3O[C@@H]2[C@H]1O,i,u,x,40µM*,-4%
O=C(O)C1Nc2c(C(=O)N3CCOCC3)cccc2C2C=CCC12 (stereo not drawn),i,-11%,-4%,105%,-24%
COc1cc(-c2cc(OC)c3c(C)oc(C)c3c(=O)c2)ccc1O,i,-12%,25µM*,-28%,-1%
O=C(CN1CC(c2ccccc2)CC1=O)Nc1ccc2c(c1)OCO2 (stereo not drawn),i,-7%,0%,25µM*,-3%
CC(C)=CCC/C(C)=C/CO/N=C1/C[C@@H](O)[C@@H](O)[C@@H]2[C@@H]3C(=O)N(Cc4ccc5c(c4)OCO5)C(=O)[C@H]3CC[C@H]12,x,x,-20%[11.4 µM],x,x
COc1ccc(NS(=O)(=O)c2ccc(I)cc2)cc1N1CCN(C)CC1,i,u,u,40µM*,-4%
Cc1ccc2c(CC(=O)OCc3csc(C)n3)coc2c1,i,8%,-12%,-2%,-7%
Cc1nc2cnc(N(C)C)nc2n(Cc2cccs2)c1=O,i,7%,-4%,-7%,-6%
NC(=O)c1cc(Br)cc2c3c([nH]c12)CCCC3,i,-7%,7.9µM*,i,-2%
CCN(CCCNC(=O)CN(C)S(=O)(=O)c1cccc2nsnc12)c1cccc(C)c1,i,-16%,-11%,16µM*,-1%
CC(=O)OC/C=C(\C)CC/C=C(\C)CC/C=C(\C)CC/C=C(\C)CC/C=C(\C)CC/C=C(\C)CC/C=C(\C)CC/C=C(\C)CCC=C(C)C,x,x,-5%,x,x
O=C(O)c1cc(O)c2c(c1)C(=O)c1cccc(O)c1C2=O,i,0%,13µM*!,421%,-8%
CC(C)c1ccc(C(=O)Nc2ccc(N3CCOCC3)cc2)cc1,i,-3%,7%,72%,2%
N#CC1=C(N)N(c2ccccc2)C2=C(C(=O)CCC2)C1c1cccs1 (stereo not drawn),i,-21%,u,20µM*,-6%
Nc1ccc(C(=O)O)cc1,i,1%,3%,5%,-7%
